The campaign covered roughly 320,000 compounds. About 160 (0.05%) were called active. Rule as the data show it: active = inhibition above about 38%; inactive = the rest. The full list was thinned out, with actives kept by preference.
Target: Serine protease Rv3671c (Mycobacterium tuberculosis (strain ATCC 25618 / H37Rv)) (UniProt P9WHR9)
Assay: inhibition of M. tuberculosis membrane protease Rv3671c – biochemical, fluorescence polarization, M. tuberculosis H37Rv, primary screen (AID 2606);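 also: extracellular domain of Rv3671c used as enzyme; 0% = enzyme with DMSO and 100% = no enzyme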
Settings: at 5.96 µM; stronger effect = higher value

Sequence of Serine protease Rv3671c (Mycobacterium tuberculosis (strain ATCC 25618 / H37Rv)) (P9WHR9 whole entry, looked up, the tested form may be a part): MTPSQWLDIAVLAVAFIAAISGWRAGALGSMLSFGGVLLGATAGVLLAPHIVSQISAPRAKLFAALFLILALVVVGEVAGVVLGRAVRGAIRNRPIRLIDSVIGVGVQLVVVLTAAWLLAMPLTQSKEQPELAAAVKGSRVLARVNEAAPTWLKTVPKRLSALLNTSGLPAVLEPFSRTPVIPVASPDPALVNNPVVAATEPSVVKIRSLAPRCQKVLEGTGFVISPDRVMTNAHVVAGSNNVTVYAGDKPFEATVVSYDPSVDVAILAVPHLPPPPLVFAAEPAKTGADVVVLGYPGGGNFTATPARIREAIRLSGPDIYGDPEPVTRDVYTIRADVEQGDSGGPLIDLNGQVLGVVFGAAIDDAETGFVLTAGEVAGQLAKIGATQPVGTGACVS

SMILES	inhibition
NS(=O)(=O)c1ccc(CNC(=O)c2ccc(Cl)cc2[N+](=O)[O-])cc1	-8.53% (inactive)
CCN1CC=C2C(C#N)=C(N)C(C#N)(C#N)[C@H](c3ccoc3)[C@H]2C1	3.86% (inactive)
COc1ccc(SC[C@H](Cc2ccccc2)N2CCN(CCc3ccccc3)CCC2=O)cc1	1.82% (inactive)
C/C=C/C=C/C(=O)OCC(=O)Nc1ccc(Cl)cc1	-1.55% (inactive)
CN(C)C(=O)N=NC(=O)N(C)C	-1.83% (inactive)
COCCn1c(SCC(=O)c2[nH]c(C)c(C(C)=O)c2C)nc2ccccc2c1=O	1.17% (inactive)
CCn1ncc(CNC(=O)C2(C)CC2(Br)Br)c1C (stereo not given)	-2.88% (inactive)
O=[N+]([O-])c1ccc2nc(-c3ccccn3)[nH]c2c1	4.37% (inactive)
Cc1cccc(C)c1NC(=O)N1CC=C(n2c(=O)[nH]c3ccccc32)CC1	1.3% (inactive)
COc1ccc(OC)c(NC(=O)Cc2cccs2)c1	2.15% (inactive)
COc1ccc(C(=O)c2c3ccc([N+](=O)[O-])cc3[n+]([O-])n2CCCN)cc1	-2.98% (inactive)
C/C(=N\NC(=O)NC1CCCCC1)c1ccc(OC(F)F)cc1OC(F)F	-2.17% (inactive)
CCCc1nc2ccccc2c(C(=O)OCc2nnc(-c3cc(OC)c(OC)c(OC)c3)o2)c1CC	-9.57% (inactive)
CCN(CC)CCCN=C(N)N	1.64% (inactive)
CN=C(c1ccccc1)c1c(C)cccc1C	10.9% (inactive)
CCS(=O)(=O)N1Cc2ccccc2CC1C(=O)Nc1nc2ccc(F)cc2s1 (stereo not given)	-18.8% (inactive)
CCN(C(=O)CSc1nnnn1-c1ccccc1OC)C1CCS(=O)(=O)C1 (stereo not given)	2.72% (inactive)
CSCc1ccc(C(=O)Nc2cc(C)cc(C)c2)cc1	6.14% (inactive)
Cc1cc(C(=O)OC(C)C(=O)NC2CCCCC2C)c(C)o1 (stereo not given)	-0.91% (inactive)
CCc1nc2ccc(C(=O)N3CCN(c4cccc(Cl)c4)CC3)cc2nc1CC	0.29% (inactive)
O=S(=O)(NC1CC2CCC1C2)c1ccc(Cl)cc1 (stereo not given)	0.26% (inactive)
COC(=O)c1cccc(N(CC(=O)NCC2CCCO2)C(=O)CCC(=O)Nc2cc(C)on2)c1 (stereo not given)	-6.9% (inactive)
O=C(Cn1ccc([N+](=O)[O-])n1)NCc1cccs1	2.31% (inactive)

SMILES	inhibition
CCC(=NC1CC(C)(C)NC(C)(C)C1)C1=C(O)CC(C)(C)CC1=O	-1.22% (inactive)
CCN(CC)C(=O)CSc1nnc(-c2cnccn2)n1-c1ccc(C)cc1	-10.7% (inactive)
COc1cccc(C2SCC(=O)N2c2cccc(C)c2)c1OC (stereo not given)	0.16% (inactive)
C=C1CCC(N(O)c2cc(C)on2)C(=C)CCC2C1CC2(C)C (stereo not given)	-8.68% (inactive)
O=C(Nc1sc2c(c1-c1nc3ccccc3[nH]1)CCCC2)C1CC1	-3.57% (inactive)
OC(c1ccccc1)c1nccn1Cc1ccccc1 (stereo not given)	0.91% (inactive)
COc1ccc(NC(=O)C2C3CCC(O3)C2C(=O)O)cc1OC (stereo not given)	-2.75% (inactive)
CC1CCCN(C(C(=O)Nc2ccc(C(C)C)cc2)c2ccc3c(c2)OCO3)C1 (stereo not given)	2.73% (inactive)
C[C@@H]1NC(=O)[C@@]2(C)[C@@H](c3ccccc3)[C@H]3COc4ccccc4[C@@H]3N2C1=O	-7.74% (inactive)
O=C(O)C(c1ccccc1)C1(O)CCCCC1 (stereo not given)	8.1% (inactive)
Cc1ccc(-n2c(SCC(=O)Nc3ncc(Cl)cc3Cl)nc3ccccc32)cc1	-17.4% (inactive)
O=C1c2ccccc2C(=O)N1CCC(O)C[N+](=O)[O-] (stereo not given)	-0.34% (inactive)
CC(Sc1nnc(Cc2ccc([N+](=O)[O-])cc2)o1)C(N)=O (stereo not given)	-0.21% (inactive)
O=C(O)c1ccc2c(=O)n3c(nc2c1)/C(=C/c1ccc(Cl)c([N+](=O)[O-])c1)CC3	8.14% (inactive)
O=C1CCCN1CCCNC(=S)Nc1ccc(F)c(Cl)c1	-6.09% (inactive)
Cc1noc(C)c1NC(=O)Nc1ccc2c(c1)C(=O)N([C@H](C)CO)C[C@H](C)[C@@H](CN(C)C(=O)Nc1ccc(C(F)(F)F)cc1)O2	0.65% (inactive)
C[C@@H](C(=O)Nc1ccc2ccccc2c1)[C@@H]1C[C@@]1(C)[C@@H](NC(=O)c1cccnc1)c1ccccc1	-17.9% (inactive)
O=C(NC1CC1)C1=C[C@H](c2coc3ccccc3c2=O)C[C@H](OCCCCO)O1	2.33% (inactive)
COc1cccc(CNC(=O)Cn2c(=O)oc3cc(S(=O)(=O)N4CCCCC4)ccc32)c1	-26.5% (inactive)
C/C(=N/NS(=O)(=O)c1ccccc1)c1ccc(NC(=O)C(F)(F)F)cc1	-8.65% (inactive)
COc1ccc(Br)cc1CN1CCN(C(=O)c2cccc(OC)c2OC)CC1	-2.08% (inactive)
COC(=O)COc1cccc2c(=O)n(CC(=O)NCc3ccccc3)ccc12	-8.57% (inactive)

From PubChem BioAssay AID2606 (The Scripps Research Institute Molecular Screening Center, 2010)
